{
  "source": "PubChem BioAssay AID623870",
  "about": "(Broad Institute, 2012)",
  "note": "Out of some 390,000 compounds screened, about 2,600 (0.67%) were called active. This excerpt belongs to a sample that is enriched for actives. A number with no mark means an inactive call.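 The calls were made as follows: active = mean inhibition of replicates at least 50% and at least half of replicates each reaching 50%; inconclusive = half or more replicates reach 50% but mean below 50%; inactive = the rest.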",
  "data": [
    {"target": "Transforming acidic coiled-coil-containing protein 3 (Homo sapiens) (UniProt Q9Y6A5)", "assay": "disruptors of ARNT/TACC3 protein interaction, primary screen, biochemical, AlphaScreen, single concentration (AID 623870);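 also: 0% = complete ARNT plus TACC3 wells and 100% = ARNT alone without TACC3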", "conditions": "AlphaScreen His-ARNT PAS-B/GST-TACC3 binding, luminescence; at 9.99 µM; hits give high values", "values": [
      {"compound": "CCOC(=O)[C@@H]1[C@@H]2NC(=O)N[C@@]1(C)Oc1ccccc12", "inhibition": "1.64%"},
      {"compound": "COC(=O)[C@@H]1[C@@H](CO)[C@@H]2Cn3c(ccc(C4=CCCCC4)c3=O)[C@H]1N2CC1CC1", "inhibition": "-4.97%"},
      {"compound": "COc1ccccc1-n1c(O)c(C=NC2CC2)c(=O)[nH]c1=O", "inhibition": "4.19%"},
      {"compound": "O=C(Cc1ccncc1)N1CCCCN2[C@@H](CO)[C@H](c3ccc(C#CC4(O)CCCC4)cc3)[C@@H]2C1", "inhibition": "-1.41%"},
      {"compound": "O=c1[nH]c(=O)n(-c2ccc(F)cc2)c(O)c1C=NCCN1CCCCC1", "inhibition": "-1.3%"},
      {"compound": "O=C(Cc1ccccc1)N1CCCCN2[C@H](C1)[C@H](c1ccc(C#CC3(O)CCCC3)cc1)[C@@H]2CO", "inhibition": "-2.57%"},
      {"compound": "C/C=C/c1ccc([C@H]2[C@H](CO)N3CCCCN(C(=O)Cc4ccncc4)C[C@@H]23)cc1", "inhibition": "1.93%"},
      {"compound": "COc1ccc(C#Cc2ccc([C@H]3[C@H](CO)N4CCCCN(C(=O)Cc5ccccc5)C[C@@H]34)cc2)cc1", "inhibition": "-4.42%"},
      {"compound": "Cc1ccc2c(c1)=C/C(=C\\c1c(O)[nH]c(=O)[nH]c1=O)C(=O)N=2", "inhibition": "13.7%"},
      {"compound": "O=C(Cc1ccccn1)N1CCCCN2[C@H](C1)[C@H](c1ccc(-c3ccccc3F)cc1)[C@@H]2CO", "inhibition": "10.9%"},
      {"compound": "OC[C@@H]1[C@H]2c3ccccc3NC[C@H]2N1Cc1cccnc1", "inhibition": "5.28%"},
      {"compound": "O=C(N/N=C/c1c(O)n(Cc2ccccc2)c(=O)[nH]c1=O)c1ccccc1", "inhibition": "70.1% (active)"},
      {"compound": "COc1ccccc1N=Nc1c(O)[nH]c(=S)[nH]c1=O", "inhibition": "-1.81%"},
      {"compound": "O=c1[nH]c(=S)n(C2CC2)c(O)c1/C=N/N1CCOCC1", "inhibition": "-0.873%"},
      {"compound": "COC(=O)[C@H]1[C@H](CO)[C@H]2Cn3c(ccc(-c4cccc(F)c4)c3=O)[C@@H]1N2Cc1ccccc1", "inhibition": "-0.694%"},
      {"compound": "CCCCC(=O)N/N=C/c1c(O)n(-c2ccccc2)c(=O)[nH]c1=O", "inhibition": "65.6% (active)"},
      {"compound": "CC(C)c1ccc(-n2c(O)c(/C=N/N3CCOCC3)c(=O)[nH]c2=S)cc1", "inhibition": "6.63%"},
      {"compound": "CC/C(=N\\NC(=O)c1ccccc1O)c1c(O)n(Cc2ccccc2)c(=O)[nH]c1=O", "inhibition": "6.78%"},
      {"compound": "COc1cccc(-c2ccc3n(c2=O)C[C@@H]2[C@@H](CO)[C@H](C(=O)O)[C@H]3N2C(=O)c2cnccn2)c1", "inhibition": "-0.13%"},
      {"compound": "CCC(C)n1c(O)c(/C=N/Nc2nc3c(c(=O)n(C)c(=O)n3C)n2C)c(=O)[nH]c1=S", "note": "(stereo not given)", "inhibition": "65.4% (active)"},
      {"compound": "COc1ccc(-c2ccc([C@H]3[C@H](CO)N4CCCCN(C(=O)Cc5ccncc5)C[C@@H]34)cc2)cc1", "inhibition": "-8.67%"},
      {"compound": "O=C(Cc1ccccc1)N1CCCCN2[C@H](CO)[C@H](c3ccc(C#Cc4ccccc4)cc3)[C@H]2C1", "inhibition": "3.71%"},
      {"compound": "Cc1cccc(-n2c(O)c(/C=N/N3CCOCC3)c(=O)[nH]c2=S)c1", "inhibition": "-0.608%"},
      {"compound": "CCc1nnc(NS(=O)(=O)c2ccc(N=Cc3c(O)n(-c4ccccc4)c(=O)[nH]c3=O)cc2)s1", "inhibition": "-4.6%"},
      {"compound": "O=C(N/N=C/c1c(O)n(C2CC2)c(=S)[nH]c1=O)c1ccccc1Cl", "inhibition": "68.5% (active)"},
      {"compound": "O=C(O)[C@@H]1[C@@H](CO)[C@@H]2Cn3c(ccc(-c4ccccc4F)c3=O)[C@H]1N2C(=O)c1cccnc1", "inhibition": "8.55%"},
      {"compound": "O=c1[nH]c(=O)n(CCc2ccccc2)c(O)c1/C=N/N1CCOCC1", "inhibition": "0.078%"},
      {"compound": "O=C1N=c2ccccc2=C/C1=C\\c1c(O)[nH]c(=S)[nH]c1=O", "inhibition": "37% (active)"},
      {"compound": "O=C(N/N=C/c1c(O)n(C2CC2)c(=S)[nH]c1=O)c1ccccc1", "inhibition": "62.7% (active)"},
      {"compound": "C[C@@H]1CN([C@H](C)CO)C(=O)CCCn2cc(nn2)CO[C@@H]1CN(C)C(=O)Oc1cccc2ccccc12", "inhibition": "-8.62%"}
    ]}
  ]
}
